# Source: the supplement of paper PMC13094657
# ± gives the standard deviation of the averaged measurements.
# System: MDA-MB-231
# Assay: kynurenine production, fold change vs DMSO IFNg/TNF control; higher = more kynurenine produced (less inhibition)
# Conditions: pre-treatment time: 18 h then 24 h IFNg/TNF
# Method in brief: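 Fold change over cytokine-stimulated vehicle wells on the same plate is the measure used for kynurenine production, averaged across duplicate plates in the first screening round. MDA-MB-231 cells, seeded 24 h beforehand at 7 × 10^4/well in 96-well plates, were pre-treated 18 h with each natural product in 0.1% DMSO and stimulated 24 h at 37°C with IFNγ (1 U/ml) and TNF (6.25 ng/ml). Supernatants were read at 492 nm following trichloroacetic acid and p-dimethylaminobenzaldehyde treatment, against 0–100 μM standards.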
row,Compound,kynurenine production
1,CC(C)=CCC[C@@H](C)CCO [(R)-Citronellol] (compound dose: 10 uM),0.824 ± 0.11
2,C=C1C(=O)O[C@@H]2C[C@@]3(C)CCC[C@H](C)C3=C[C@H]12 [Alantolactone] (compound dose: 10 uM),0.0823 ± 0.017
3,COc1ccc(-c2coc3cc(O)ccc3c2=O)cc1 [Formononetin] (compound dose: 10 uM),0.873 ± 0.0092
4,CC1(C)[C@@H](O[C@H]2O[C@H](C(=O)O)[C@@H](O)[C@H](O)[C@H]2O[C@@H]2O[C@H](C(=O)O)[C@@H](O)[C@H](O)[C@H]2O)CC[C@]2(C)[C@H]3C(=O)C=C4[C@@H]5C[C@@](C)(C(=O)O)CC[C@]5(C)CC[C@@]4(C)[C@]3(C)CC[C@@H]12 [Glycyrrhizic acid] (compound dose: 10 uM),0.842 ± 0.057
5,CC(C)=C[C@H]1C[C@](C)(O)[C@H]2[C@H]3CC[C@@H]4[C@@]5(C)CC[C@H](O[C@@H]6O[C@H](CO)[C@@H](O)[C@H](O[C@@H]7O[C@H](CO)[C@@H](O)[C@H](O)[C@H]7O)[C@H]6O[C@@H]6O[C@@H](CO)[C@H](O)[C@H]6O)C(C)(C)[C@@H]5CC[C@@]4(C)[C@@]34CO[C@@]2(C4)O1 [Bacoside A3] (compound dose: 10 uM),0.672 ± 0.11
6,COc1ccc2c(c1O)-c1c(O)c(OC)cc3c1[C@H](C2)[N+](C)(C)CC3 [Magnoflorine] (compound dose: 10 uM),0.937 ± 0.057
7,CC(C)=CCC[C@](C)(O)[C@@H]1CC=C(C)CC1 [alpha-Bisabolol] (compound dose: 10 uM),0.79 ± 0.15
8,C=C(C)[C@@H]1CC[C@]2(C(=O)O)CC[C@]3(C)[C@H](CC[C@@H]4[C@@]5(C)CC[C@H](O[C@@H]6OC[C@H](O)[C@H](O)[C@H]6O[C@@H]6O[C@@H](C)[C@H](O)[C@@H](O)[C@H]6O)[C@@](C)(CO)[C@@H]5CC[C@]43C)[C@@H]12 [Pulchinenoside A] (compound dose: 10 uM),0.878 ± 0.057
9,COC(=O)C1=CO[C@@H](O[C@@H]2O[C@H](CO)[C@@H](O)[C@H](O)[C@H]2O)[C@@H]2C(CO)=C[C@H](O)[C@H]12 [Methyl deacetylasperulosidate] (compound dose: 10 uM),1.15 ± 0.1
10,"CC1=CC23C(=O)C(C=C4COC(C)(C)OC4C24OC(C)(C)OC14)C1C(CC3C)C1(C)C (configuration not stated) [Ingenol-3,4,5,20-diacetonide] (compound dose: 10 uM)",0.893 ± 0.14
11,C[C@H]1[C@H](C)CC[C@]2(CO)CC[C@]3(C)C(=CC[C@@H]4[C@@]5(C)CC[C@H](O)C(C)(C)[C@@H]5CC[C@]43C)[C@H]12 [Uvaol] (compound dose: 10 uM),0.98 ± 0.3
12,C[C@@H]1CC[C@]2(C(=O)O[C@@H]3O[C@H](CO)[C@@H](O)[C@H](O)[C@H]3O)CC[C@]3(C)C(=CC[C@@H]4[C@@]5(C)CC[C@H](O)[C@](C)(C(=O)O)[C@@H]5CC[C@]43C)[C@@H]2[C@]1(C)O [Ilexsaponin A] (compound dose: 10 uM),0.883 ± 0.013
13,C=C1[C@H](OC(C)=O)[C@@H](O)[C@@H](OC(=O)c2cccnc2)C(C)(C)/C=C/[C@H](C)[C@H](OC(C)=O)[C@@]2(O)C[C@@](C)(OC(C)=O)[C@H](OC(=O)c3ccccc3)[C@@H]2[C@H]1OC(C)=O [Jatrophane 5] (compound dose: 10 uM),0.90473 ± 0.00055
14,CC(C)=CCC[C@](C)(O)[C@H]1CC[C@]2(C)[C@@H]1[C@H](O)C[C@@H]1[C@@]3(C)CC[C@H](O[C@@H]4O[C@H](CO)[C@@H](O)[C@H](O)[C@H]4O[C@@H]4O[C@H](CO)[C@@H](O)[C@H](O)[C@H]4O)C(C)(C)[C@@H]3CC[C@]12C [20(S)-Ginsenoside Rg3] (compound dose: 10 uM),0.969 ± 0.28
15,COC(=O)c1cccnc1 [Methyl nicotinate] (compound dose: 10 uM),0.874 ± 0.23
16,CC(CCC(OC1OC(COC2OC(CO)C(O)C(O)C2O)C(O)C(O)C1OC1OC(CO)C(O)C(O)C1O)C(C)(C)O)C1CCC2(C)C3CC=C4C(CCC(OC5OC(COC6OC(CO)C(O)C(O)C6O)C(O)C(O)C5O)C4(C)C)C3(C)C(=O)CC12C (configuration not stated) [11-oxo-mogroside V] (compound dose: 10 uM),1.33 ± 0.053
17,CC1(C)CC[C@]2(C(=O)O[C@@H]3O[C@H](CO)[C@@H](O)[C@H](O)[C@H]3O)CC[C@]3(C)C(=CC[C@@H]4[C@@]5(C)CC[C@H](O[C@@H]6O[C@H](C(=O)O)[C@@H](O)[C@H](O)[C@H]6O)C(C)(C)[C@@H]5CC[C@]43C)[C@@H]2C1 [Chikusetsusaponin Iva] (compound dose: 10 uM),0.788 ± 0.14
